MITF inh: human MITF inhibition, primary screen | O75030 | AlphaScreen MITF homodimerization, bead proximity signal | inhibition, % at 2.6 µM | 0.91% of 650,000 active | AID 1259374; in the data active means inhibition above about 50%;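 further: 0% = vehicle wells with protein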
GPR151 activ: activators of human GPR151. 1% of 650,000 active. AID 1508602. activation, % at 11.2 µM. PathHunter beta-arrestin GPR151 cells, luminescence; in the data active means activation above about 4.9%;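 further: 0% = median of compound wells and 100% = cells with positive control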
Target sequence (Q8TDV0 whole entry, looked up): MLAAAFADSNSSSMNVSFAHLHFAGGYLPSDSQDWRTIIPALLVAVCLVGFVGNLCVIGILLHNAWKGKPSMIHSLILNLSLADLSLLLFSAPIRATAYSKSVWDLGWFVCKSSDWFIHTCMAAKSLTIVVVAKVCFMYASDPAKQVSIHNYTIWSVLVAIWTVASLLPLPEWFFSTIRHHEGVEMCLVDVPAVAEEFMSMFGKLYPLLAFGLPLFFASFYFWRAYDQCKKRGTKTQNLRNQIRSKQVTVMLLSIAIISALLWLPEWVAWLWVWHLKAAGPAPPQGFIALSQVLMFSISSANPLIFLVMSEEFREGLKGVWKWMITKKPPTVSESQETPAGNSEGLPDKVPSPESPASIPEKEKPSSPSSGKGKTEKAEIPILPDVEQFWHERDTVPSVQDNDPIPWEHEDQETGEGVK
FBW7 activator: human FBW7 E3 ligase activation, primary screen. AlphaScreen FBW7–phospho-cyclin E peptide binding, activator screen. normalized activity (activation), % at 26.1 µM. 0.13% of 650,000 active. AID 1259310; in the data active means normalized activity above about 1.9%;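 further: purified mutant Fbw7 with reduced substrate affinity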
TEAD-YAP inh: TEAD-YAP interaction inhibition; AID 1259422; HEK-TIYL cells, TEAD-Gal4/YAP UAS-luciferase luminescence; inhibition, % at 9.12 µM; 1.4% of 640,000 active; in the data active means inhibition above about 32%;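 further: 0% = median of test compound wells and 100% = reference inhibitor wells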
GPR151 confirm: human GPR151 activation, confirmation screen; activation, % at 11.2 µM; shares compounds with GPR151 activ; GPR151 PathHunter beta-arrestin cells, luminescence, 90 min; % of EA-reagent control over plate median; AID 1508609; 6,700 tested, under 10 active;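 active means mean percent activation across replicates above the confirmation screen cutoff of 4.91%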
GPR119 counter: GPR119 activation, counter-screen for GPR151 activators; AID 1508611; shares compounds with GPR151 activ; GPR119 PathHunter beta-arrestin cells, luminescence, 90 min; 0 = compound-well median, 100 = enzyme-acceptor control; 0.3% of 6,700 active; activation, % at 11.2 µM;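 active means mean percent activation in the counterscreen above 29.09%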;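 further: counterscreen on off-target GPR119 to flag nonselective hits from the GPR151 activator screen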
* hit, by the source's call; ! = not confirmed by another sample. Shown are actives, neighbours in structure and some others; about 3.4% of the full set was active somewhere.

How did Cc1nc(N2CCC(C(=O)O)CC2)c2oc3ccccc3c2n1 do in these assays?
MITF inh: 8; GPR151 activ: -1; FBW7 activator: 0; TEAD-YAP inh: -4

Results for CC(C)c1ccc(NC(=O)c2ccc(N)cc2)c(N)c1 ?
MITF inh: -3; GPR151 activ: 5.8*; FBW7 activator: 0; TEAD-YAP inh: -50; GPR151 confirm: 0; GPR119 counter: -11

What do the screens show for `CCCCCC(=O)Nc1ccc(S(=O)(=O)Nc2nccc(C)n2)cc1`?
MITF inh: 9; GPR151 activ: 5.5*; FBW7 activator: 0; TEAD-YAP inh: 6; GPR151 confirm: -1; GPR119 counter: -14

What do the screens show for `CCCNC(=O)C(=O)Nc1ccccc1CC`?
MITF inh: -3; GPR151 activ: 6.7*; FBW7 activator: 0; TEAD-YAP inh: -3; GPR151 confirm: 0; GPR119 counter: -6

How did CC1CCCN(C(=O)C2CCN(Cc3cccc4ccccc34)CC2)C1 (configuration not stated) do in these assays?
MITF inh: 28; GPR151 activ: -2; FBW7 activator: 1; TEAD-YAP inh: 14

Results for O=C1CCCN1CCn1cnc2c(NCc3nc4ccccc4[nH]3)nc(Nc3ccncn3)nc21 ?
MITF inh: 6; GPR151 activ: 0; FBW7 activator: 0; TEAD-YAP inh: -9

Results for CCOC(=O)Cc1c(C)c2ccc(N(CC)CC)cc2oc1=O ?
MITF inh: -14; GPR151 activ: 7.2*; FBW7 activator: 1; TEAD-YAP inh: -10; GPR151 confirm: 0; GPR119 counter: 10

What do the screens show for `O=S(=O)(c1cccc(S(=O)(=O)N2CCOCC2)c1)c1ccc(Cl)c(Cl)c1`?
MITF inh: 10; GPR151 activ: 5.5*; FBW7 activator: 0; TEAD-YAP inh: 5; GPR151 confirm: 1; GPR119 counter: 13

How did COc1ccc(N2C(=O)NC3CC2(C)Oc2c(OC)cccc23)c(OC)c1 (configuration not stated) do in these assays?
MITF inh: 7; GPR151 activ: 6.7*; FBW7 activator: 0; TEAD-YAP inh: 12; GPR151 confirm: 2; GPR119 counter: 11

Results for CC1=C(C)CS(=O)N(S(=O)(=O)c2ccc(C)cc2)C1 (configuration not stated) ?
MITF inh: -2; GPR151 activ: -1; FBW7 activator: 0; TEAD-YAP inh: 9

How did CCOC(=O)c1ccc(C(=O)N(NC(=O)C(O)(c2ccc(Cl)cc2)c2ccc(Cl)cc2)c2ccccc2)cc1 do in these assays?
MITF inh: -1; GPR151 activ: -1; FBW7 activator: 0; TEAD-YAP inh: 15

Results for Cc1cc(OCC(=O)NNC(=O)C2COc3ccccc3O2)cc(C)c1Cl (configuration not stated) ?
MITF inh: -6; GPR151 activ: 3; FBW7 activator: 0; TEAD-YAP inh: 7

What do the screens show for `COc1ccc(/C(C)=N/NC(=O)CNC(=O)c2ccccc2O)cc1`?
MITF inh: 4; GPR151 activ: 5.3*; FBW7 activator: 0; TEAD-YAP inh: -6; GPR151 confirm: -1; GPR119 counter: -8

How did CCOC(=O)c1c(NC(=O)c2cccs2)sc(C(=O)Nc2ccccc2OC)c1C do in these assays?
MITF inh: 3; GPR151 activ: 0; FBW7 activator: 0; TEAD-YAP inh: -2

How did COc1ccc2c(c1)NC1(CCCN(CCN3C(=O)c4ccccc4C3=O)C1)c1cccn1-2 (configuration not stated) do in these assays?
MITF inh: -3; GPR151 activ: 5.4*; FBW7 activator: 0; TEAD-YAP inh: 1; GPR151 confirm: 1; GPR119 counter: -2

How did C/C(=C\c1ccccc1)C(=O)NCCc1ccccc1 do in these assays?
MITF inh: -5; GPR151 activ: 15*; FBW7 activator: 0; TEAD-YAP inh: -13; GPR151 confirm: 1; GPR119 counter: -7

How did CNC(=O)Cn1nc(-c2ccc(C)cc2)c2ccccc2c1=O do in these assays?
MITF inh: 7; GPR151 activ: 2; FBW7 activator: 0; TEAD-YAP inh: -4

What do the screens show for `CSc1ccc(S(=O)(=O)N2CCCCCC2)cc1`?
MITF inh: 15; GPR151 activ: 5.0*; FBW7 activator: 0; TEAD-YAP inh: 3; GPR151 confirm: 0; GPR119 counter: 0

How did COC1=CC(=O)C[C@@H](C)[C@]12Oc1c(Cl)c(OC)cc(OC)c1C2=O do in these assays?
MITF inh: -7; GPR151 activ: 5.4*!; FBW7 activator: 0; TEAD-YAP inh: 43*!; GPR151 confirm: 0; GPR119 counter: 2

How did Oc1ccccc1-c1cc(-c2ccc(F)cc2)no1 do in these assays?
MITF inh: 7; GPR151 activ: -4; FBW7 activator: 0; TEAD-YAP inh: -22

How did COc1cccc(C(=O)N2c3ccccc3N3C(c4c(C)cc(C)cc4C)=NON23)c1 do in these assays?
MITF inh: 6; GPR151 activ: 1; FBW7 activator: 0; TEAD-YAP inh: 5

How did O=C1NC2(CCN(Cc3ccc4nccnc4c3)CC2)Oc2ccccc21 do in these assays?
MITF inh: -5; GPR151 activ: 5.0*; FBW7 activator: 0; TEAD-YAP inh: 4; GPR151 confirm: -1; GPR119 counter: -12

How did OCc1cccc(-c2cnc3ccc(NCc4cccc(Cl)c4)nn23)c1 do in these assays?
MITF inh: -14; GPR151 activ: 0; FBW7 activator: 0; TEAD-YAP inh: 2

What do the screens show for `COc1cc(/C=N/c2sc3c(c2C#N)CCC3)ccc1OCC(=O)O`?
MITF inh: 3; GPR151 activ: 0; FBW7 activator: 0; TEAD-YAP inh: 12

How did O=C(N/N=C/c1ccc(F)cc1)C(=O)Nc1ccc(Cl)c(Cl)c1 do in these assays?
MITF inh: 4; GPR151 activ: 2; FBW7 activator: 1; TEAD-YAP inh: -1

What do the screens show for `O=C(NCCc1ccc(Cl)cc1)C(=O)NCc1ccccc1`?
MITF inh: 9; GPR151 activ: 7.4*; FBW7 activator: 0; TEAD-YAP inh: 5; GPR151 confirm: 0; GPR119 counter: 16

Results for CCCn1c(NNC=O)nc2c1c(=O)[nH]c(=O)n2C ?
MITF inh: 22; GPR151 activ: -1; FBW7 activator: 0; TEAD-YAP inh: -2

How did N#C/C(=C\c1ccc(-c2ccc(F)cc2)o1)C(=O)NCC1CCCO1 (configuration not stated) do in these assays?
MITF inh: -3; GPR151 activ: 5.5*; FBW7 activator: 0; TEAD-YAP inh: 1; GPR151 confirm: -1; GPR119 counter: 2

How did CN1CCC(N(C2CC2)S(=O)(=O)c2ccc(NC(=O)c3ccccc3Cl)cc2)CC1 do in these assays?
MITF inh: 0; GPR151 activ: 2; FBW7 activator: 0; TEAD-YAP inh: 2
